# High-throughput results deposited in PubChem BioAssay by several laboratories.
# aSyn UTR inh: MLPCN primary screen, SNCA 5' untranslated region; inhibition, % (tested at 7.5 µM); alpha-synuclein 5'UTR reporter, inhibitor activity; 0.82% of 300,000 active; AID 1813, 2009; in the data active = inhibition above about 60%;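 also: H4 neuroglioblastoma cells stably carrying SNCA 5'UTR luciferase fusion; 0% = DMSO wells and 100% = positive control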
# Platelet DG rel: inhibitors of platelet dense granule secretion, primary screen, cell-based, MLPCN, human platelets; human platelet-rich plasma, SFLLRN dense granule ATP release, luminescence; inhibition, %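 (compounds screened at 7.5 µM in platelet-rich plasma)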; 0.22% of 300,000 active;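 active = mean replicate score, as percent of positive control, at or above 50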
# KLF5 inhibitor: KLF5 expression inhibitors, primary screen, DLD-1 cells, luminescence; 0.23% of 290,000 active; inhibition, % at 5 µM; DLD-1 KLF5 promoter-luciferase reporter; AID 1700, 2009;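 active = inhibition above a per-plate limit of that plate's mean compound inhibition plus 3 SD, cut at about 60% in these data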;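 also: 0% = DMSO wells and 100% = LY294002 at 200 µM; higher means less KLF5 promoter-driven luciferase light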
# Wee1 degr inh: Wee1 degradation inhibitors, primary screen, cell-based, HeLa, Wee1K328M-luciferase, luminescence. reporter increase, % at 5 µM. 1.2% of 220,000 active. HeLa Luc-Wee1K328M stability; 100% = proteasome inhibitor MG132 effect. Wee1-like protein kinase (Homo sapiens), P30291;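 active = activation above the mean of all tested compounds plus 3 SD, set per screening run, cut at about 8.8% in these data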;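 also: cells exposed to compound for 20 h before luminescence read; 0% = DMSO alone and 100% = MG132 at 30 µM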
# Target sequence (P30291 whole entry K328M): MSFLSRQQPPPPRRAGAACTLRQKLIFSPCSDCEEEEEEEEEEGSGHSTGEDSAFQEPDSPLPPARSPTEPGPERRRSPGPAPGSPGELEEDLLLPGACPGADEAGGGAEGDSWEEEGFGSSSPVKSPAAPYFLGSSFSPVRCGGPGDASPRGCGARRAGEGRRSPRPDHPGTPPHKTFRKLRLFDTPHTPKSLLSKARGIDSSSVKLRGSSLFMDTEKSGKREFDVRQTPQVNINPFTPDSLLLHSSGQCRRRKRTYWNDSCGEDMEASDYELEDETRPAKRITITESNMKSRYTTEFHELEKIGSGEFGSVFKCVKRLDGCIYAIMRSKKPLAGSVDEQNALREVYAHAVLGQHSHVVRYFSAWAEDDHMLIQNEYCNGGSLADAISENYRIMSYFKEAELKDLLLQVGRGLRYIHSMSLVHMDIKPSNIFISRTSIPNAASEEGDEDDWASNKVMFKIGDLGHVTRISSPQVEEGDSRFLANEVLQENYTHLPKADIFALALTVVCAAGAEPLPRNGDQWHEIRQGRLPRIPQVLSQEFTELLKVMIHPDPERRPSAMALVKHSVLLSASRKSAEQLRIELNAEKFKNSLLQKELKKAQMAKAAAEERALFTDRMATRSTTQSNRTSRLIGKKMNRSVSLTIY
# HIF activator: HIF pathway transcriptional activators, primary screen, cell-based, U2OS HRE-luciferase, luminescence | 0.32% of 300,000 active | U2OS HRE-luciferase reporter; normalized: DMSO 0%, desferrioxamine 100% | activation, % at 7.5 µM (by protocol) | AID 1910, 2009;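 active = mean activation of at least 10% of the iron chelator positive control signal, with at least half of replicates also reaching 10%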
# Starred values were filed as active, the others as inactive; / = no result given. This is a sample that favours compounds with a hit; in the whole collection about 2.1% have one here.
SMILES,aSyn UTR inh,Platelet DG rel,KLF5 inhibitor,Wee1 degr inh,HIF activator
Cc1ccc(C(=O)NCCc2cccs2)cc1,73*,-9,40,-4,-3
Cc1cc2ccccc2nc1SCC(=O)N1c2ccccc2CC1C (centres undefined),2,67*,-15,2,0
Cc1cccc(-c2nc(S(=O)(=O)c3ccc(F)cc3)c(NCCCN3CCOCC3)o2)c1,-14,4,-10,/,-1
COc1ccc(CCNC(=O)CCN2C(=O)COc3ccc(C)cc32)cc1OC,13,0,-19,1,0
O=C(COc1ccc2c(c1)CCC2)N1CCN(c2ccccc2F)CC1,-7,-10,23,10*,0
CCOc1ccc(C(=O)O/N=C(\N)c2ccccn2)cc1,62*,81*,17,/,-42
O=C(N/N=C/c1ccc(Cl)cc1)c1sccc1OCc1ccc(F)cc1,73*,3,23,3,1
O=C(CCC(=O)c1ccc(Oc2ccccc2)cc1)Nc1ccc(C(=O)O)cc1,-10,11,-36,/,-1
Cc1noc(NC(=O)c2c(-c3c(Cl)cccc3Cl)noc2C)c1[N+](=O)[O-],2,10,0,8.9*,0
Clc1ccccc1Nc1nnc(-c2ccncc2)s1,31,69*,-41,1,-1
O=C(OCC(=O)N1CCCCC1)c1cc2ccccc2cc1O,-23,-2,-3,0,1
O=C(NCc1ccccn1)C(=O)C1C(=O)Nc2ccccc21 (centres undefined),-8,-2,-4,9.5*,0
CN(CCOc1ccccc1)c1ccc(S(=O)(=O)N2CCCCC2)cn1,9,1,-12,-1,-1
CCOC(=O)N/N=C/c1cn(Cc2ccc(Cl)cc2)c2ccccc12,70*,6,-17,3,0
Cc1ccc(C(=O)N2CCN(C(=O)c3ccco3)CC2)cc1NC(=O)c1ccco1,19,1,-9,4,0
CCOc1cc(CNCCO)cc(Br)c1OCc1ccccc1Cl,-8,1,-1,-3,0
CCOC(=O)C(CC(=O)O)=C(c1ccccc1)c1ccccc1,-7,-5,4,/,-2
COc1cccc(/C=N/NC(=O)c2ccoc2C)c1O,-71,98*,51,4,25*
O=C1CNC(=S)N1Cc1ccccc1,-8,-4,-7,9.5*,0
Cc1ccc2oc(=O)c3cc(C(=O)NCCN4CCN(C)CC4)sc3c2c1,-1,-2,-13,10*,0
CC(=O)NS(=O)(=O)c1ccc(NC(=O)COc2ccc(C(=O)c3ccccc3)cc2)cc1,2,18,-25,10*,0
Cc1ccc(NC(=O)C2CCN(S(=O)(=O)c3ccc4c(c3)NC(=O)C(C)S4)CC2)cc1Cl (centres undefined),28,5,-4,/,0
COc1cc(C(=O)OCC(=O)NCCC2=CCCCC2)ccc1OCC(C)C,4,2,/,/,0
Cc1cn2c(=O)c(C(=O)NCc3ccc4c(c3)OCO4)cnc2s1,-7,21,/,/,0
O=C(NCc1ccncc1)C1CCCN(S(=O)(=O)c2cc(Cl)ccc2Cl)C1 (centres undefined),-14,8,/,/,0
SMILES,aSyn UTR inh,Platelet DG rel,KLF5 inhibitor,Wee1 degr inh,HIF activator
CCOC(=O)c1cc2c(ccn2C)n1CC(=O)N1CCN(c2ccccc2)CC1,10,5,-16,-4,288*
CC1(C)Cc2c(sc3ncnc(NNC(=S)NCc4ccccc4)c23)CO1,87*,-2,61,5,1
COC(=O)Nc1nnc(Cc2ccc(OC)cc2)s1,-2,9,-18,-2,40*
CCOc1ccc(CCNC(=O)COC(=O)c2cccc(S(=O)(=O)N3CCOCC3)c2)cc1OCC,0,4,/,/,-15
Brc1ccc(-c2nc(-c3ccccn3)no2)o1,80*,-5,-25,-1,-2
O=C(Nc1ccc2nc3n(c(=O)c2c1)CCCCC3)c1cc([N+](=O)[O-])ccc1F,-42,-4,10,/,-4
CCCCN(CCCC)S(=O)(=O)c1ccc(C(=O)Nc2nnc(COC)o2)cc1,62*,/,-19,-2,-2
COc1cccc(CC(=O)OCC(=O)NC(Cc2ccccc2)C(C)=O)c1 (centres undefined),3,-3,/,/,0
